# PubChem BioAssay AID1259318 (Sanford-Burnham Center for Chemical Genomics, 2017)
# Out of some 370,000 compounds screened, about 3,000 (0.81%) were called active. The sample as a whole holds a higher share of actives than the screen did. Unmarked numbers belong to inactive results.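 Rule for the calls: active = activity above about 14% (limit read from the data; passing the limit was not always enough); inactive = the rest.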
# Molecular target: Nuclear receptor subfamily 1 group D member 1 (Homo sapiens) (UniProt P20393)
# Experiment: modulators of Rev-erb alpha DNA binding, primary screen, biochemical, FITC-DNA, fluorescence polarization, uHTS (AID 1259318);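 note: 0% = DMSO wells with 35 nM protein and 100% = DMSO wells with 750 nM protein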
# Settings: Rev-erbα–FITC-DNA binding, 90 min, at 10 µM, active compounds read high
# Chain of Nuclear receptor subfamily 1 group D member 1 (Homo sapiens) (P20393 whole entry, looked up): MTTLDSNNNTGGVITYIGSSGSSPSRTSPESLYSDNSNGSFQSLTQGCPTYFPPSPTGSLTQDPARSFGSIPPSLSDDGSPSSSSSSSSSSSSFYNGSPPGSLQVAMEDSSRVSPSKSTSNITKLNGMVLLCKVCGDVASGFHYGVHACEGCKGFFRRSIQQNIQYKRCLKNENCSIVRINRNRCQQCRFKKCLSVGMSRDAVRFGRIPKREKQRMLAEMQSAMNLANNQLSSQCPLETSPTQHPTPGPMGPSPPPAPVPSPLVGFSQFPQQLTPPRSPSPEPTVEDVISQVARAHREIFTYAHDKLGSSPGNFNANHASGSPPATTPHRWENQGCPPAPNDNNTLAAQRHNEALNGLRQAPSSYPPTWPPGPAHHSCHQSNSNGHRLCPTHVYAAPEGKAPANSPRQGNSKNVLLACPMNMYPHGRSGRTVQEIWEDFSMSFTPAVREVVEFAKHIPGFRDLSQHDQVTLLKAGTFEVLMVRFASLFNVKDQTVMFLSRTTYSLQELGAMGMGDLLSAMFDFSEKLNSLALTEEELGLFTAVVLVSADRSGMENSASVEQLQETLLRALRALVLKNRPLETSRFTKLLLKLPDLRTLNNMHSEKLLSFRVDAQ
row,SMILES,activity
1,O=C(Nc1ccc(F)cc1)C1CCCN(S(=O)(=O)c2ccc(-n3cnnn3)cc2)C1 (stereo unspecified),4.65%
2,NC(=O)CC(NC(=O)Cc1ccc(Br)cc1)c1ccc(NC2CC3CCC2C3)c([N+](=O)[O-])c1 (stereo unspecified),-0.82%
3,COc1ccc(-c2csc(NC(=O)c3ccc(N4C(=O)CCC4=O)cc3)n2)cc1OC,19.3% (active)
4,COc1ccc(C(=O)CSc2nccc(=O)[nH]2)cc1,2.06%
5,COCC(=O)N[C@@H]1C[C@@H]2O[C@@H](CO)CC[C@@H]2O[C@@H]1CCc1ccc(-c2ccccc2)cc1,-1.13%
6,CCOC(=O)Cn1c(=O)oc2cc(S(=O)(=O)NCC3CCCO3)ccc21 (stereo unspecified),-1.52%
7,COc1ccc(CNC(=O)CCC(=O)Nc2nnc(C(C)C)s2)cc1,-2.06%
8,O=C(COc1ccc(Cl)cc1)N1CCN(S(=O)(=O)c2ccc(Cl)cc2)CC1,-0.97%
9,COc1ccc(-n2nc3c(c2NC(=O)c2ccc(N4C(=O)CCC4=O)cc2)CSC3)cc1,1.69%
10,COc1cc(OC)c2c(-c3cccc(-c4cccc(N)c4)c3)cc(=O)oc2c1,-9.12%
11,COc1ccc(-n2nc(C(=O)NCC(=O)Nc3cccc(C)n3)c3ccccc3c2=O)cc1,29.5% (active)
12,Cn1c(N)cc(-c2ccc(F)cc2)c(C#N)c1=O,-1.46%
13,CC(C)CCn1c(=O)c2c(nc3n2CCCN3Cc2ccccc2)n(C)c1=O,-1.34%
14,O=C(c1cccc(C(F)(F)F)c1)N1CC[C@H]2[C@H](CCCN2Cc2cc(F)cc(F)c2)C1,0.92%
15,CS(=O)(=O)c1ccc2nc(NC(=O)c3ccc(N4CCCC4=O)cc3)sc2c1,41.6% (active)
16,COc1cc(C(=O)N2CCOCC2)cc(OC)c1OC,-1.7%
17,COC(=O)c1ccc(N2CCOCC2)c(NC(=O)c2ccc(Br)o2)c1,-3.88%
18,COc1cc(OC)cc(-c2c(C#Cc3ccsc3)c3cc(-c4ccc(OC)cc4F)ccc3n2C)c1,-0.12%
19,CCCc1cc(=S)n2c([nH]c3ccccc32)c1C#N,-0.23%
20,COC(=O)C(C)Sc1ccc2nnc(-c3cccc(F)c3)n2n1 (stereo unspecified),1.26%
21,COCc1cc(C)nc(Nc2cc(C)ccc2C)c1C#N,1.3%
22,CCCc1nnc(NC(=O)CCC(=O)N2CCN(S(=O)(=O)c3ccc(OC)cc3)CC2)s1,-2.83%
23,CC(C)(C)N1CC(c2nc3ccccc3n2Cc2ccc(F)cc2)CC1=O (stereo unspecified),-4.96%
24,O=C(Nc1ccc(O)cc1)c1ccccc1O,3.46%
25,CCOC(=O)c1c(NC(=O)CCCN2CCOCC2)sc2c1CC(C)(C)OC2,2.68%
26,CC(=O)C1=C(C)N(Cc2ccc(Cl)cc2)C(=S)NC1c1ccc(F)cc1 (stereo unspecified),0.1%

row,SMILES,activity
1,Cc1nc(CNc2ncnc3ccc(-c4ccc5c(c4)OCO5)cc23)cs1,-0.38%
2,CCC(C(=O)NC1CCCCC1)N(C(=O)c1snc(C(N)=O)c1N)c1ccc(OC)cc1OC (stereo unspecified),2.92%
3,COCCCNC(=O)CN1CCN(Cc2ccccc2Cl)C1=O,-7.51%
4,CCOC(=O)c1c(NC(=O)CN2C(=O)NC3(CCC(C)CC3)C2=O)sc(C)c1CC (stereo unspecified),21.8% (active)
5,CCCCNC(=O)CSc1nc2n[nH]c(C)c2c(=N)n1-c1cccc(Cl)c1C,23.1% (active)
6,CCCn1c(N)c(C(=O)CSc2nc3ccccc3c(=O)n2-c2ccc(OC)cc2)c(=O)[nH]c1=O,-7.88%
7,Cc1cccc(C)c1NC(=O)CSc1nc2c([nH]1)c(=O)n(C)c(=O)n2C,3.98%
8,Cc1ccc(S(=O)(=O)N2[C@@H](Cc3ccccc3)CO[C@H]2CC(=O)OCc2ccccc2)cc1,-1.88%
9,N#Cc1cccc(NC(=O)COC(=O)c2ccccc2C(=O)c2ccc(Cl)c([N+](=O)[O-])c2)c1,3.08%
10,CCCc1nc(SCC(=O)Nc2ccc(S(=O)(=O)N(C)C)cc2)c2ccccc2n1,28% (active)
11,O=C(NC1CC1)C(Cc1ccccc1)NS(=O)(=O)c1ccccc1F (stereo unspecified),3.33%
12,COc1ccc(N(CC(=O)Nc2cccc3ccccc23)S(C)(=O)=O)c(OC)c1,0.94%
13,CC(NC(=O)C(C)(C)C)C(c1cccs1)N1CCN(Cc2ccccc2)CC1 (stereo unspecified),-5.62%
14,COc1ccc2c(c1)CCC/C2=N\OC(=O)c1ccccc1F,-4.23%
15,COC(=O)[C@]1(C)N[C@H](c2ccc(-c3ccc(Cl)c(Cl)c3)cc2)[C@@H]2C(=O)N(C)C(=O)[C@@H]21,2.33%
16,O=C(Nn1cnc2ccccc2c1=O)c1ccc(F)cc1Cl,-3.38%
17,COC(=O)Nc1nc2ccc(C(=O)C3CC3)cc2[nH]1,-10.6%
18,CCCS(=O)(=O)NC(=O)C1(C)CCCN(C(=O)c2cccs2)C1 (stereo unspecified),-2.98%
19,COc1ccc(-c2c(C)cc3oc(=O)cc(-c4ccccc4)c3c2C)cc1C=O,18.5% (active)
20,COc1ccccc1NC(=O)c1c(Br)cnn1C,2.04%
21,C=C(C)C1CC=C(C)/C(=N\NC(=O)CNc2ccccc2OC)C1 (stereo unspecified),28.5% (active)
22,c1ccc(-c2ccnc3nc(-n4cccc4)nn23)cc1,-4.06%
23,Cc1cc(NC(=O)CSc2nc3cc(Cl)ccc3c(=O)n2Cc2ccco2)no1,20.1% (active)
24,CC(=O)N1CCCN(C2=Nc3ccccc3Sc3ccccc32)CC1,-0.32%
25,Cc1cc(C)c2nc(SCC(=O)N(C)C3CCS(=O)(=O)C3)cc(C)c2c1 (stereo unspecified),64% (active)
26,COC(=O)[C@]12C[C@H](CC(=O)NCc3ccccc3)C(=O)N(CCC3=CCCCC3)C1=C[C@H](C(C)C)O[C@@H]2C1CC1,-4.75%

row,SMILES,activity
1,COc1ccc(-c2nn(C)c(=O)c3ccccc23)cc1NC(=O)COc1ccccc1,25.4% (active)
2,COc1cccc(NS(=O)(=O)c2ccc3[nH]cc(C(=O)NCCCOC(C)C)c(=O)c3c2)c1,5.55%
3,Nn1c(SCC(=O)Nc2cccc3ccccc23)nnc1-c1cc(-c2ccc(F)cc2)n[nH]1,0.84%
4,COc1ccc(-n2c(SCC(=O)Nc3ccc(C)c(Cl)c3)nc3ccccc3c2=O)cc1,-4.51%
5,CCCCCCNC(=O)CSc1nccn1Cc1ccccc1,1.93%
6,CN(C)c1ccc(/C=C2\NC(=S)N(Cc3ccccc3)C2=O)cc1,40.1% (active)
7,CC(C)(C)OC(=O)C[C@@H]1C/C=C\C[C@H](CC(=O)N[C@@H](CO)Cc2ccccc2)C(=O)N[C@H](Cc2ccccc2)COC1=O,-3.46%
8,COc1ccc(CCNC(=O)CCC(=O)NC2CCCCC2)cc1OC,-2.47%
9,NCC[C@@H](O)C(=O)N[C@@H]1C[C@H](N)[C@@H](O[C@H]2O[C@H](CN)[C@@H](O)[C@H](O)[C@H]2O)[C@H](O)[C@H]1O[C@H]1O[C@H](CO)[C@@H](O)[C@H](N)[C@@H]1O,-0.91%
10,COc1ccccc1CCNC(=O)C1CCN(c2nc(C)cc(C)n2)CC1,2.47%
11,COc1ccc(C(=O)OCCN(C)C2CN(Cc3cn(Cc4cccc(C)c4)nn3)S(=O)(=O)C2)cc1OC (stereo unspecified),-5.04%
12,C=CCOC/C=C/C#CCN(CC=C)Cc1ccc(OC)cc1OC,6.98%
13,O=C(Cn1c(=O)sc2ccccc21)Nc1ccc2c(c1)OCCO2,2.42%
14,COc1ccc(S(=O)(=O)N2CCOCC2)cc1C(=O)Nc1nc2ccccc2s1,46.8% (active)
15,Cc1ccc(NS(=O)(=O)c2ccc(-c3ccc(=O)[nH]n3)o2)c(C)c1,1.28%
16,O=C(CN1CCCc2ccccc21)NCc1ccc(F)cc1,0.36%
17,Cc1cc2oc(=O)cc(-c3ccccc3)c2c(C)c1-c1ccc(OC(F)(F)F)cc1,-5.77%
18,CN1C(=O)c2ccc(NC(=O)c3c(F)c(F)c(F)c(F)c3F)cc2C1=O,-2.78%
19,Cc1ccc(-c2nc(CS(=O)CC(=O)N3CCN(c4ncccn4)CC3)c(C)o2)cc1 (stereo unspecified),4.76%
20,CCN(CC)C(=O)CS(=O)CC(=O)Nc1cc(OCCOC)c(Cl)cc1Cl (stereo unspecified),-6.56%
21,O=C(Nc1cc(Cl)cc(Cl)c1)OCCN1CCCC12CCC(c1ccccc1)CC2 (stereo unspecified),-2.58%
22,CC(C)Cn1c(CN(Cc2ccccc2)Cc2ccccc2)nc2c1c(=O)n(C)c(=O)n2C,42.6% (active)
23,CSc1ccc(Cl)c(C(=O)OCC(=O)N2CC(C)OC(C)C2)c1 (stereo unspecified),-1.82%
24,COc1ccc(CN2C(=O)C(CC(=O)NCCCCc3ccccc3)CC(C(=O)N3CCOCC3)=C2C)cc1 (stereo unspecified),0.56%
